Inconclusive results are not listed. Some compounds were tested as several samples or in several runs, with calls that do not always agree. The source made the active and inactive calls. The calls were made as follows, unless noted: active = hit-call score of the fitted dose curve at least 0.9, where 1 is the maximum; inactive = score below 0.9.
How the values were obtained:
[1] = target: Estrogen receptor (Homo sapiens) (UniProt P03372); assay: CCTE_Deisenroth_AIME_384WELL_LUC_Shift: CCTE's 384-well Estrogen Receptor Transactivation Assay with AIME metabolic competence data shift (ERTA luciferase; difference in metabolism positive and negative), Deisenroth Lab (AID 2284041);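 also: shift is response with S9 minus without S9 so positive means metabolism raised ER signal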
Estrogen receptor (Homo sapiens), sequence (P03372 whole entry, looked up): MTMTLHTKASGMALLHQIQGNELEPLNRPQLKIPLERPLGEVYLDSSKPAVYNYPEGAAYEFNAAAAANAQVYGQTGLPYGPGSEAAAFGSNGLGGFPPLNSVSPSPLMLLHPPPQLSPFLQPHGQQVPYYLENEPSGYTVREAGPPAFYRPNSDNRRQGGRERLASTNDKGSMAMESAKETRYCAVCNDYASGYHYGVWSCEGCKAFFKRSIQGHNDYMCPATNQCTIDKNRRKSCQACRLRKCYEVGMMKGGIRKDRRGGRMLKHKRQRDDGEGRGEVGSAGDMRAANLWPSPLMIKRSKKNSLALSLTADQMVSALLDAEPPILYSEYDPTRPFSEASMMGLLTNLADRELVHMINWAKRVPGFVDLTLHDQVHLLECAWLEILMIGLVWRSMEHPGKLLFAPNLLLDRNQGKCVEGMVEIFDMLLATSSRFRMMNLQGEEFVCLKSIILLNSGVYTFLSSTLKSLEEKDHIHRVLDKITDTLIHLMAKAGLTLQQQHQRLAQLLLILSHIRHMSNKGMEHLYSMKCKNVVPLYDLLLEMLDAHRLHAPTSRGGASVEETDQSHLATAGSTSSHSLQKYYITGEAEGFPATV
Method in brief: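 Chemicals (0.002–200 uM, 10 points) pre-incubated 2 h with alginate-encapsulated induced male Sprague Dawley rat liver S9 or S9-free, then medium applied 24 h to VM7Luc4E2 cells; luciferase. Endpoint is per-concentration difference, S9-positive minus negative.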

DIO2 (gene 1734) = assay: CCTE_GLTED_hDIO2: CCTE's human Deiodinase 2 (DIO2) Inhibition Assay, Great Lakes Toxicology and Ecology Division (GLTED) Lab (AID 2284050; active = hit-call score of the fitted dose curve at least 0.9, where 1 is the maximum)
Method in brief: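 Cell-free human DIO2 enzyme was incubated with test chemical for 3 h; iodide liberated from substrate was then quantified by the Sandell-Kolthoff reaction (absorbance), run in triplicate. Loss of signal versus DMSO baseline indicated inhibition.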

DIO3 (gene 1735) = assay: CCTE_GLTED_hDIO3: CCTE's human Deiodinase 3 (DIO3) Inhibition Assay, Great Lakes Toxicology and Ecology Division (GLTED) Lab (AID 2284055; active = hit-call score of the fitted dose curve at least 0.9, where 1 is the maximum;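 also: potency is for inhibition seen as loss of released iodide signal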)
Method in brief: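 Cell-free assay with human DIO3 enzyme produced by adenovirus expression; enzyme incubated with test chemical for 3 hours. Liberated iodide then measured by Sandell-Kolthoff absorbance; loss of signal versus DMSO baseline indicates inhibition, run in triplicate.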

[2] = CCTE_Shafer_MEA_acute_AB: CCTE's Alamar Blue Assay for Cytotoxicity in the Neural Acute Assay, Shafer Lab (AID 2284069; active = hit-call score of the fitted dose curve at least 0.9, where 1 is the maximum;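 also: active compounds lower the viability signal compared with DMSO wells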)
Method in brief: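 Resazurin reduction (CellTiter Blue, 1:6 in fresh medium) read at ex 544/em 590 nm marks viability loss relative to DMSO. Cells: primary rat cortical neuron networks on microelectrode arrays, treated after baseline recording at 13 or 15 days in vitro.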

[3] = CCTE_Shafer_MEA_dev_active_electrodes_number: CCTE's Neural Network Formation Assay for Number of Active Electrodes, Shafer Lab (AID 2284040; active = hit-call score of the fitted dose curve at least 0.9, where 1 is the maximum;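 as to AC50: potency for loss of active electrodes versus DMSO so lower counts are hits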)
Method in brief: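 Rat cortical primary cultures, 1.5 x 10^5 cells/well, PEI-coated MEA, laminin drop. Continuous exposure DIV 0–12; full media/compound change DIV 5, 9. Readout: electrodes with mean firing ≥5 spikes/min; AUC across days; loss vs DMSO.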

[4] = CCTE_Shafer_MEA_dev_burst_rate: CCTE's Neural Network Formation Assay for Burst Rate, Shafer Lab (AID 2284042)
Method in brief: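 Exposure ran continuously over 12 days of network development in rat cortical cultures, with compound refreshed during full media changes on DIV 5 and 9. Single-electrode bursts per recording time, well-mean over active electrodes, trapezoidal AUC across days 5–12, fitted downward relative to DMSO.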

[5] = CCTE_Shafer_MEA_dev_bursting_electrodes_number: CCTE's Neural Network Formation Assay for Number of Bursting Electrodes, Shafer Lab (AID 2284043; active = hit-call score of the fitted dose curve at least 0.9, where 1 is the maximum;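 as to AC50: potency is for loss of bursting electrodes relative to DMSO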)
Method in brief: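 Primary rat cortical neurons plated on 16-electrode MEA wells, exposed from day 0 with compound renewed at DIV 5 and 9. Electrodes bursting ≥1 burst per 2 min counted on days 5, 7, 9 and 12; trapezoidal AUC across days, fitted for loss versus DMSO.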

[6] = CCTE_Shafer_MEA_dev_per_burst_interspike_interval: CCTE's Neural Network Formation Assay for Burst Interspike Interval, Shafer Lab (AID 2284044);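 also: mean spike spacing inside bursts as AUC over recordings on days 5 7 9 12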
Method in brief: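 Developmental network-formation MEA in primary rat cortical cultures with exposure spanning days 0–12. Within-burst ISI is averaged per well and integrated across recording days by area under the curve, with DMSO as negative control baseline.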

[7] = CCTE_Shafer_MEA_dev_burst_duration_mean: CCTE's Neural Network Formation Assay for Mean Burst Duration, Shafer Lab (AID 2284045)
Method in brief: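 Primary rat cortical neurons on 48-well 16-electrode MEA plates, exposed from day 0 with renewal at DIV 5 and 9; spontaneous activity recorded on days 5, 7, 9, 12. Well-mean burst duration across bursting electrodes, collapsed as trapezoidal AUC; DMSO baseline.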

[8] = CCTE_Shafer_MEA_dev_interburst_interval_mean: CCTE's Neural Network Formation Assay for Mean Interburst Interval, Shafer Lab (AID 2284046);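 also: well-mean interburst interval of bursting electrodes as AUC over four recording days; curve fitted for decrease in interburst interval relative to DMSO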
Method in brief: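 Primary rat cortical neurons on PEI-coated 48-well MEA plates (laminin added with cells at plating) (16 electrodes/well), exposed from plating day 0 with renewal at DIV 5 and 9. Mean inter-burst interval averaged over bursting electrodes, AUC across days 5, 7, 9, 12; DMSO baseline.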

[9] = CCTE_Shafer_MEA_dev_inter_network_spike_interval_mean: CCTE's Neural Network Formation Assay for Mean Inter-network Spike Interval, Shafer Lab (AID 2284047)
Method in brief: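 Mean time between consecutive network-spike peaks, recorded extracellularly (adaptive spike detection) on DIV 5, 7, 9 and 12, summarized as trapezoidal AUC. Rat cortical cultures on MEAs dosed continuously days 0–12, re-dosed at feeds; loss-of-signal fit relative to DMSO.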

[10] = CCTE_Shafer_MEA_dev_network_spike_number: CCTE's Neural Network Formation Assay for Number of Network Spikes, Shafer Lab (AID 2284048)
Method in brief: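 Primary rat cortical neurons on PEI/laminin 48-well MEA plates, dosed from plating day 0 for 12 days, renewed at DIV 5 and 9. Network spike counts recorded DIV 5, 7, 9, 12, collapsed as trapezoidal AUC; DMSO baseline.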

[11] = CCTE_Shafer_MEA_dev_network_spike_peak: CCTE's Neural Network Formation Assay for Mean Number of Electrodes in Network Spike, Shafer Lab (AID 2284049);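 as to AC50: fitted for loss of signal meaning fewer electrodes in network spikes than DMSO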
Method in brief: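 Network-spike peak electrode count from recordings on days 5, 7, 9 and 12 was combined as trapezoidal area under the curve. Rat cortical cultures were treated continuously from plating, with compound renewed at each feed (DIV 5, 9); fits versus DMSO.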

[12] = CCTE_Shafer_MEA_dev_spike_duration_mean: CCTE's Neural Network Formation Assay for Mean Spike Duration, Shafer Lab (AID 2284051);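 also: mean network spike duration pooled as area under curve over DIV 5 to 12 recordings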;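 as to AC50: potency for a decrease in mean network spike duration versus DMSO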
Method in brief: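 Spontaneous activity was recorded on days 5, 7, 9 and 12 from rat cortical cultures grown on microelectrode arrays and dosed continuously from day 0, with media and compound renewed after the DIV 5 and 9 recordings. Network-spike duration was collapsed by area under the curve.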

[13] = CCTE_Shafer_MEA_dev_per_network_spike_spike_number_mean: CCTE's Neural Network Formation Assay for Mean Number of Spikes in a Network Spike, Shafer Lab (AID 2284053);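 as to AC50: fitted as decrease in spikes per network spike relative to DMSO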
Method in brief: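 Mean spike count within each network spike, taken in a 0.05 s window at its peak, was recorded on days 5, 7, 9 and 12 and integrated as trapezoidal area under the curve. Rat cortical cultures on MEA plates received continuous compound from day 0, refreshed at medium changes on DIV 5 and 9.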

[14] = CCTE_Shafer_MEA_dev_per_network_spike_spike_percent: CCTE's Neural Network Formation Assay for Percent of Spikes in a Network Spike, Shafer Lab (AID 2284054)
Method in brief: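 Rat primary cortical neurons were grown on 48-well MEA plates (16 electrodes/well), exposed from plating day 0 through day 12, with treatment renewed on DIV 5 and 9. Percent of spikes within 0.05 s network-spike peaks was measured, summarised as AUC across days 5, 7, 9, 12.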

[15] = CCTE_Shafer_MEA_dev_LDH: CCTE's Lactate Dehydrogenase Assay for Cytotoxicity in the Neural Network Formation Assay, Shafer Lab (AID 2284068; active = hit-call score of the fitted dose curve at least 0.9, where 1 is the maximum;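 also: exposure for twelve days from plating with re-dosing on DIV 5 and 9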)
Method in brief: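 Primary rat cortical neurons were cultured on PEI-coated MEA plates and exposed from plating through day 12, with compound renewed at medium changes on DIV 5 and 9. LDH activity was read spectrophotometrically; loss of signal versus DMSO indicates reduced viability.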

[16] = CCTE_Shafer_MEA_dev_AB: CCTE's Alamar Blue Assay for Cytotoxicity in the Neural Network Formation Assay, Shafer Lab (AID 2284083; active = hit-call score of the fitted dose curve at least 0.9, where 1 is the maximum;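 also: resazurin reduction fluorescence as viability of cultured neurons; twelve days of exposure from plating with re-dosing on DIV 5 and 9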)
Method in brief: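 Resazurin fluorescence, relative to DMSO, gauges viability after twelve days of exposure that began at plating of rat cortical neurons (1.5 x 10^5 cells/well, 48-well MEA); treatment renewed with full medium exchange on DIV 5 and 9.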

Measured: AC50

CCCCCCCCCCCCOC(=O)c1cc(O)c(O)c(O)c1
inactive: [1]
active: DIO2 (gene 1734) 82 µM | DIO3 (gene 1735) 6.66 µM

Oc1c(Cl)cc(Cl)cc1Sc1cc(Cl)cc(Cl)c1O
inactive: [2]

COC(=O)C(F)(F)C(F)(F)C(F)(F)F
not listed: [1] | DIO2 (gene 1734) | DIO3 (gene 1735) | [2] | [15] | [16]
inactive: all other assays above

OCC(F)(F)C(F)(F)C(F)(F)C(F)(F)C(F)(F)C(F)(F)C(F)(F)C(F)(F)C(F)(F)C(F)(F)C(F)(F)F
inactive: [3] | [4] | [5] | [6] | [7] | [8] | [9] | [10] | [11] | [12] | [13] | [14] | [15] | [16]
active: [3] 15 µM | [5] 6.73 µM | [8] 26.4 µM | [11] 8.24 µM | [12] 6.13 µM | [13] 6.63 µM | [14] 9.08 µM | [15] 9.45 µM | [16] 18.9 µM

NC(C(F)(F)F)C(F)(F)F
not listed: [1] | DIO2 (gene 1734) | DIO3 (gene 1735) | [2] | [15]
inactive: all other assays above

CN(CCO)S(=O)(=O)C(F)(F)C(F)(F)C(F)(F)C(F)(F)C(F)(F)C(F)(F)C(F)(F)C(F)(F)F
not listed: [1] | DIO2 (gene 1734) | DIO3 (gene 1735) | [2] | [3] | [15] | [16]
inactive: all other assays above

O=C(F)C(F)(F)C(F)(F)C(F)(F)C(F)F
not listed: [1] | DIO2 (gene 1734) | DIO3 (gene 1735) | [2] | [15]
inactive: all other assays above

CN(C)CCOC(c1ccccc1)c1ccccc1
active: [3] 6.36 µM | [5] 4.33 µM | [11] 10 µM | [12] 10 µM | [14] 14 µM
not listed: [1] | DIO2 (gene 1734) | DIO3 (gene 1735) | [15]
inactive: all other assays above

Oc1ccc(Cc2ccccc2O)cc1
inactive: [2]

N=C(N)c1ccc(OCCCCCOc2ccc(C(=N)N)cc2)cc1
inactive: [2]

NC(=NCCCCCCN=C(N)/N=C(\N)Nc1ccc(Cl)cc1)/N=C(\N)Nc1ccc(Cl)cc1
active: DIO2 (gene 1734) 13 µM | DIO3 (gene 1735) 2.65 µM
inactive: [1]
